Compounds with a hit are over-represented: about 1.1% of the library has one in this group of screens.
Keap1 Nrf2 FP – disrupts human Keap1 binding to Nrf2 peptide; Keap1 Kelch-Nrf2 peptide fluorescence polarization, 1536-well; inhibition, % at 9.4 µM; 340,000 tested, 0.15% active; in the data active = inhibition above about 12%; inconclusive = no clear call, values can overlap the other calls; inactive = below about 7.3%;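 note: human Keap1 Kelch domain with fluorescein labeled Nrf2 9mer peptide probe; higher means more block of Keap1 binding to Nrf2 peptide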
C-LANA FP – KSHV C-LANA DNA binding inhibition; MBP-C-LANA/FAM-LBS DNA binding, fluorescence polarization; inhibition, % at 9 µM; 340,000 tested, 0.078% active; AID 504423;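 active = highest replicate inhibition at or above 60% at 9 µM, even if other replicates fall short; inactive = all replicates below 60% inhibition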
NSD2 inh – inhibitors of human histone methyltransferase NSD2 | 310,000 tested, 0.54% active | NSD2 peptide methylation, AlphaScreen, 120 min | inhibition, % at 12.5 µM | O96028; in the data active = inhibition above about 50%
CASP6 VEID inh – blocks human caspase-6 cleavage activity | inhibition, % at 12.5 µM | purified caspase-6, Z-VEID-R110 cleavage fluorescence | P55212 | 350,000 tested, 0.53% active | AID 686996;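 active = mean inhibition across replicates at least about 35%, with every replicate also reaching that limit, limit read from the data; inconclusive = only one of the two criteria met; inactive = neither criterion met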
Target sequence (P55212 24-179 limits assumed): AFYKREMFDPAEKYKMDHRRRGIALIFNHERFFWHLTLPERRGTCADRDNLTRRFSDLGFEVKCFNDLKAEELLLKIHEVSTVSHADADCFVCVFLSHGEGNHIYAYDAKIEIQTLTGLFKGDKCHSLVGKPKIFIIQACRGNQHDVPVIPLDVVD
Target sequence (P55212 194-293 limits assumed): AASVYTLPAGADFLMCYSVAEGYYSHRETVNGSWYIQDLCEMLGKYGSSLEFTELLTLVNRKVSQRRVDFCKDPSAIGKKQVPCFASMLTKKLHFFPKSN
HDAC3 inh – human HDAC3 inhibition; recombinant HDAC3, fluorogenic peptide/trypsin coupled, fluorescence; O15379; AID 2718; inhibition, % at 8.3 µM; 320,000 tested, 0.15% active; in the data active = inhibition above about 26%, passing the limit was not always enough; inconclusive = no clear call, values can overlap the other calls
Target sequence (O15379 whole entry, looked up): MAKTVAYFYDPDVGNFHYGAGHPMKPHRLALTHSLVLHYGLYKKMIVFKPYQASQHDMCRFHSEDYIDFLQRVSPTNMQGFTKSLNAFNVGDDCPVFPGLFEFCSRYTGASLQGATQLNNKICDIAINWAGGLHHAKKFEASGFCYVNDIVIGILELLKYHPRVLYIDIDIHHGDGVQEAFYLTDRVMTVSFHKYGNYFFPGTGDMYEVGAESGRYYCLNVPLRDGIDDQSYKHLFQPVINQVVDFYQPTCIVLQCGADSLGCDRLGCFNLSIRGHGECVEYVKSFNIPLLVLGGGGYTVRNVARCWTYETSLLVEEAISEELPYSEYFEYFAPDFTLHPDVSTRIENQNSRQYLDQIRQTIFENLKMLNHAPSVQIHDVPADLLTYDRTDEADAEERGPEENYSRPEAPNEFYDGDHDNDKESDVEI
N-glyco inh – N-linked glycosylation inhibition; AID 588692; D54 ERlucT glycosylation luciferase reporter, 24 h; percent of 100 nM tunicamycin response; reporter increase, % at 12.5 µM; 360,000 tested, 0.23% active;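 active = mean luciferase reporter signal, scaled so untreated is 0 and the glycosylation-blocking control 100, at or above a set limit in every replicate; inconclusive = mean reaches the limit but not every replicate does; inactive = mean below the limit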;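 note: luciferase carries N-glycosylation sites so blocking glycosylation raises the light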
AlphaScreen art – counter-screen for NSD2 inhibitors: AlphaScreen artifacts. shares compounds with NSD2 inh. AlphaScreen artifact counterscreen, preloaded methylated H4 peptide. AC35, µM (titrated, usually from 10 µM). 1,500 tested, 9.4% active. AID 1053174; call rule not given here
Each line names hits and unclear results; the compound was inactive in the other large screens (follow-up assays come after a bar, where shown).

COc1ccc(-c2nn(-c3ccccc3)cc2C(=O)Nc2ccc(C(=O)O)cc2)cc1	NSD2 inh 73 | AlphaScreen art inactive
CN(C)Cc1csc(NC(=O)Nc2cccc(Cl)c2)n1	NSD2 inh 74 (no result: Keap1 Nrf2 FP, C-LANA FP, HDAC3 inh) | AlphaScreen art inactive
COc1ccc2c(c1OC)c(=O)n1c3ccc(OC(C)C(=O)NCCN4CCOCC4)cc3c3ccnc2c31 (stereo unspecified)	none (no result: NSD2 inh)
CC1=Nc2cccc3cccc(c23)N1C	NSD2 inh active (no result: CASP6 VEID inh) | AlphaScreen art inactive
CN(C)CCCNC(=O)C[C@H]1CC[C@H]2[C@@H](COC[C@@H](O)CN2CC2CCCCC2)O1	none (no result: Keap1 Nrf2 FP, C-LANA FP, NSD2 inh, HDAC3 inh, N-glyco inh)
C=C(C)COc1ccc(-c2nc(N)ncc2Oc2ccc(OC)cc2)c(O)c1	none (no result: CASP6 VEID inh)
CCN(C(=O)COC(=O)c1cccnc1SC)C1CCCCC1	none
CCOc1ccc2nc(SCC(=O)NC(=O)NCc3ccco3)sc2c1	none (no result: CASP6 VEID inh)
CCCCN(CC)CCCNC(=O)c1cn(CC)c2ccc(S(=O)(=O)N3CCc4ccccc4C3)cc2c1=O	none
CC(=O)c1c(C)[nH]c(C(=O)CSc2nnc(-c3ccco3)n2Cc2ccccc2)c1C	NSD2 inh 58 (no result: CASP6 VEID inh) | AlphaScreen art inactive
c1ccc(-c2nnc(-c3ccco3)o2)cc1	none (no result: NSD2 inh, CASP6 VEID inh)
COc1ccc(NC(=O)N(C)C[C@@H]2Oc3ccc(NS(=O)(=O)c4ccc(OC)cc4)cc3C(=O)N([C@@H](C)CO)C[C@@H]2C)cc1	none (no result: Keap1 Nrf2 FP, C-LANA FP, NSD2 inh, HDAC3 inh, N-glyco inh)
CCC1CC(CSc2ncn[nH]2)OC1=O (stereo unspecified)	NSD2 inh 56 (no result: CASP6 VEID inh) | AlphaScreen art inactive
O=C(COC(=O)c1ccc([N+](=O)[O-])s1)NCCc1ccccc1	NSD2 inh 58, CASP6 VEID inh 99 | AlphaScreen art inactive
CC(C)(C)NC(=O)COC(=O)c1ccc2c(c1)C(=O)N(Cc1ccco1)C2=O	NSD2 inh 75 | AlphaScreen art inactive
O=C(Nc1c(Cl)ccc2nsnc12)c1ccc(Br)o1	none (no result: Keap1 Nrf2 FP, C-LANA FP, HDAC3 inh)
NS(=O)(=O)c1ccc(NC2=CC(=O)C(=O)c3ccccc32)cc1	NSD2 inh 58, CASP6 VEID inh 68 | AlphaScreen art inactive
CC(=O)Nc1ccc(Sc2ccccc2C(=O)O)cn1	NSD2 inh 73 | AlphaScreen art inactive
O=C(COC(=O)c1ccc([N+](=O)[O-])o1)NC1CCS(=O)(=O)C1 (stereo unspecified)	NSD2 inh 74, CASP6 VEID inh 49 | AlphaScreen art inactive
COc1ccc(CCNC(=O)COc2ccc([N+](=O)[O-])cc2)cc1	none
CC(=O)c1ccc(NC(=O)c2ccc([N+](=O)[O-])o2)cc1	N-glyco inh inconclusive
O=C(CSc1ccc(-c2cccnc2)nn1)N1CCCCCC1	none
Cc1onc(NC(=O)NC(=O)c2c(Cl)cccc2Cl)c1Br	none
COCCNC(=O)c1ccc(CN2CCc3ccccc3C2)cc1	NSD2 inh 56 | AlphaScreen art inactive
C[C@H](CO)N1C[C@H](C)[C@@H](CN(C)Cc2ccc(Oc3ccccc3)cc2)Oc2ccc(NC(=O)Cc3ccccc3)cc2CC1=O	none (no result: Keap1 Nrf2 FP, C-LANA FP, NSD2 inh, HDAC3 inh, N-glyco inh)
O=C(NN=C1CCCC1)c1n[nH]c2c1CCCC2	none
Cc1c(C)n(Cc2ccccc2)c2ccc(C(=O)OCCN(C)C)cc12	NSD2 inh 50 | AlphaScreen art inactive
CC[n+]1c(/C=C/c2c[nH]c3ccccc23)ccc2cc(C)ccc21	NSD2 inh 108 (no result: HDAC3 inh, N-glyco inh) | AlphaScreen art inactive
S=C1NCN(Cc2ccco2)CN1CCc1ccccc1	NSD2 inh 53 | AlphaScreen art inactive
O=C(OCC(=O)N1CCCCC1)c1ccc2c(c1)C(=O)N(Cc1ccco1)C2=O	none
O=C(/C=C/c1ccco1)N(c1ccccn1)c1ccccn1	NSD2 inh 77, CASP6 VEID inh 54 | AlphaScreen art inactive
Cc1ccc(C(=O)Nc2ccc(CC(=O)O)cc2)o1	NSD2 inh 126 (no result: CASP6 VEID inh) | AlphaScreen art inactive
C[C@@H]1CN([C@H](C)CO)C(=O)c2cccc(NS(=O)(=O)c3ccccc3)c2O[C@@H]1CN(C)Cc1ccc(C(F)(F)F)cc1	none (no result: Keap1 Nrf2 FP, C-LANA FP, NSD2 inh, HDAC3 inh, N-glyco inh)
CC1(C)Cc2cccc(OCC(=O)O)c2O1	NSD2 inh 54 (no result: CASP6 VEID inh) | AlphaScreen art inactive
CCCCN(C=O)c1c(CC)nc2ccc(C(=O)NCCc3c[nH]c4ccccc34)cn12	none (no result: Keap1 Nrf2 FP, C-LANA FP, HDAC3 inh)
N#C[C@H]1[C@@H](c2ccccc2C2=CCCCC2)[C@H](CO)N1C(=O)CN1CCOCC1	none (no result: Keap1 Nrf2 FP, C-LANA FP, NSD2 inh, HDAC3 inh, N-glyco inh)
C/C(NCCc1ccccc1)=C1/CCOC1=O	NSD2 inh 65 (no result: Keap1 Nrf2 FP, C-LANA FP, HDAC3 inh) | AlphaScreen art inactive
Nc1ccc2c(O)cc(S(=O)(=O)O)cc2c1	NSD2 inh 80, CASP6 VEID inh 77 (no result: HDAC3 inh) | AlphaScreen art inactive
O=C(C[C@@H]1CC[C@H](NC(=O)C2CC2)[C@H](CO)O1)Nc1nccs1	none (no result: Keap1 Nrf2 FP, C-LANA FP, NSD2 inh, HDAC3 inh, N-glyco inh)
C[C@@H]1CN([C@@H](C)CO)C(=O)c2cc(NS(=O)(=O)c3ccccc3)ccc2O[C@@H](C)CCCCO[C@@H]1CN(C)Cc1ccc2c(c1)OCO2	none (no result: Keap1 Nrf2 FP, C-LANA FP, NSD2 inh, HDAC3 inh, N-glyco inh)
C[C@@H]1CN([C@@H](C)CO)S(=O)(=O)c2ccc(C3=CCCC3)cc2O[C@@H]1CN(C)C(=O)c1ccncc1	none (no result: Keap1 Nrf2 FP, C-LANA FP, NSD2 inh, HDAC3 inh, N-glyco inh)
COC(=O)c1ccc(-c2ccc(C(c3c(C)[nH][nH]c3=O)c3c(C)[nH][nH]c3=O)o2)cc1	NSD2 inh 53, CASP6 VEID inh 40 | AlphaScreen art inactive
COc1ccc(/C=C(\C#N)C(=O)N2COCC2(C)C)cc1	NSD2 inh 59 | AlphaScreen art inactive
O=C(c1ccco1)N(c1ccccn1)c1ccccn1	none (no result: CASP6 VEID inh)
C[C@@H]1CN([C@@H](C)CO)S(=O)(=O)c2ccc(C#Cc3ccccc3)cc2O[C@H]1CN(C)C(=O)Nc1ccccc1	none (no result: Keap1 Nrf2 FP, C-LANA FP, NSD2 inh, HDAC3 inh, N-glyco inh)
CC1CCCN(C2=C(NS(=O)(=O)c3ccc(Cl)cc3)C(=O)c3ccccc3C2=O)C1 (stereo unspecified)	none (no result: CASP6 VEID inh)
O=C(O)c1ccc2cccnc2c1O	NSD2 inh 61 | AlphaScreen art inactive
COC(=O)c1sc(S(=O)(=O)NCCCN(C)C)c(C(=O)OC)c1C	none
O=C(NCc1cccnc1)c1ccc2c(c1)OCO2	NSD2 inh 66 | AlphaScreen art inactive
O=C(C[C@H]1C=C[C@H](NC(=O)CN2CCOCC2)[C@@H](CO)O1)NCCc1ccccc1	none (no result: Keap1 Nrf2 FP, C-LANA FP, NSD2 inh, HDAC3 inh, N-glyco inh)
O=C(Nc1ccc(N2CCOCC2)cc1N1CCOCC1)c1ccc([N+](=O)[O-])cc1	none (no result: CASP6 VEID inh)
NC(=O)C1CCN(C2=C(NS(=O)(=O)c3ccc(Cl)cc3)C(=O)c3ccccc3C2=O)CC1	NSD2 inh 77 | AlphaScreen art inactive
O=C(NNc1cc(N2CCOCC2)nc(N2CCOCC2)n1)c1ccc([N+](=O)[O-])cc1	NSD2 inh 129 (no result: HDAC3 inh) | AlphaScreen art inactive
O=S(=O)(c1ccc(F)cc1)N1C[C@@H]2N[C@H](C1)C2c1ccc(-c2ccc(F)cc2)cc1 (stereo partly specified)	none (no result: Keap1 Nrf2 FP, C-LANA FP, NSD2 inh, HDAC3 inh, N-glyco inh)
O=C(O)c1ccc(NC(=O)c2cn(-c3ccccc3)nc2-c2ccccc2)cc1	none
COc1cccc(S(=O)(=O)N2C[C@H](O)COC[C@H]3O[C@H](CC(=O)N4CCCCC4)CC[C@@H]32)c1	none (no result: Keap1 Nrf2 FP, C-LANA FP, NSD2 inh, HDAC3 inh, N-glyco inh)

From PubChem
